Test results reported in PubChem BioAssay AID1159580 (chemical genetic matrix, 2015).
In all, about 5,500 compounds went through this assay and about 2,000 (36%) were called active. Inconclusive results (about 18%) are left out. No stated cut-off is given here; in the data, active means normalized growth mostly below about 0.91 (no sharp cut-off); inconclusive means no clear call, values can overlap the other calls; inactive means mostly above about 0.92. Some of the results follow.

Assay: chemical genetic growth profiling, strain panel (AID 1159580);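 further: tested at 20 µM; growth read once vehicle control cultures reached saturation at 30 °C; 1 = growth at the plate median or of vehicle wells; lower values mean less growth of the strain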
Conditions: growth OD

Measured: normalized growth

COc1ccc2c(c1)OC[C@@H](Cc1ccc(OC)c(OC)c1)[C@@H]2O
active: S. cerevisiae deletion strains, locus YKR001C, strain vps1, hits give low values 0.892 | S. cerevisiae deletion strains, locus YLR262C, strain YPT6 (second series), hits give low values 0.831
inactive: S. cerevisiae deletion strains, locus YJR075W, strain HOC1, hits give low values 0.951 | S. cerevisiae deletion strains, locus YKL009W, strain mrt4, hits give low values 0.985 | S. cerevisiae deletion strains, locus YKL068W, hits give low values 0.988 | S. cerevisiae deletion strains, locus YKL085W, strain MDH1 (second series), hits give low values 0.956 | S. cerevisiae deletion strains, locus YKL085W, strain MDH1, hits give low values 0.956 | S. cerevisiae deletion strains, locus YKL160W, strain elf1, hits give low values 1 | S. cerevisiae deletion strains, locus YKL190W, strain CNB1, hits give low values 1 | S. cerevisiae deletion strains, locus YKR026C, strain gcn3, hits give low values 0.992 | S. cerevisiae deletion strains, locus YKR091W, strain srl3, hits give low values 0.988 | S. cerevisiae deletion strains, locus YLL001W, strain dnm1, hits give low values 0.99 | S. cerevisiae deletion strains, locus YLL026W, hits give low values 0.995 | S. cerevisiae deletion strains, locus YLL041C, strain sdh2, hits give low values 0.989 | S. cerevisiae deletion strains, locus YLR027C, strain aat2, hits give low values 0.989 | S. cerevisiae deletion strains, locus YLR039C, strain RIC1, hits give low values 0.749 | S. cerevisiae deletion strains, locus YLR058C, strain SHM2, hits give low values 0.997 | S. cerevisiae deletion strains, locus YLR102C, strain apc9, hits give low values 0.987 | S. cerevisiae deletion strains, locus YLR113W, strain HOG1, hits give low values 0.875 | S. cerevisiae deletion strains, locus YLR221C, strain rsa3, hits give low values 1.01 | S. cerevisiae deletion strains, locus YLR258W, strain gsy2, hits give low values 0.979 | S. cerevisiae deletion strains, locus YLR262C, strain YPT6, hits give low values 0.805 | S. cerevisiae deletion strains, locus YLR268W, strain sec22, hits give low values 0.999 | S. cerevisiae deletion strains, locus YLR320W, strain mms22, hits give low values 0.971 | S. cerevisiae deletion strains, locus YLR330W, strain CHS5, hits give low values 0.993 | S. cerevisiae deletion strains, locus YLR342W, strain FKS1 (second series), hits give low values 0.958 | S. cerevisiae deletion strains, locus YLR342W, strain FKS1, hits give low values 0.973 | S. cerevisiae deletion strains, locus YLR357W, strain rsc2, hits give low values 0.998 | S. cerevisiae deletion strains, locus YLR370C, strain arc18, hits give low values 1 | S. cerevisiae deletion strains, locus YLR371W, strain rom2, hits give low values 0.985 | S. cerevisiae deletion strains, locus YLR384C, strain iki3, hits give low values 0.982 | S. cerevisiae deletion strains, locus YLR418C, strain cdc73, hits give low values 1.01 | S. cerevisiae deletion strains, locus YML016C, strain PPZ1, hits give low values 1 | S. cerevisiae deletion strains, locus YML032C, strain rad52, hits give low values 0.981 | S. cerevisiae deletion strains, locus YML120C, strain ndi1, hits give low values 0.986 | S. cerevisiae deletion strains, locus YML124C, strain tub3, hits give low values 0.988 | S. cerevisiae deletion strains, locus YMR058W, strain fet3, hits give low values 1.01 | S. cerevisiae deletion strains, locus YMR078C, strain ctf18, hits give low values 0.986 | S. cerevisiae deletion strains, locus YMR125W, strain sto1, hits give low values 1.01 | S. cerevisiae deletion strains, locus YMR129W, hits give low values 0.985 | S. cerevisiae deletion strains, locus YMR205C, strain PFK2, hits give low values 0.955 | S. cerevisiae deletion strains, locus YMR223W, strain ubp8, hits give low values 0.987 | S. cerevisiae deletion strains, locus YMR231W, strain pep5, hits give low values 0.987 | S. cerevisiae deletion strains, locus YMR263W, strain SAP30, hits give low values 1.01 | S. cerevisiae deletion strains, locus YMR307W, strain GAS1, hits give low values 0.945 | S. cerevisiae deletion strains, locus YNL067W, strain RPL9B, hits give low values 1.01 | S. cerevisiae deletion strains, locus YNL071W, strain lat1, hits give low values 0.994 | S. cerevisiae deletion strains, locus YNL128W, strain TEP1, hits give low values 1.01 | S. cerevisiae deletion strains, locus YNL153C, strain GIM3, hits give low values 1.01 | S. cerevisiae deletion strains, locus YNL183C, strain NPR1, hits give low values 0.933 | S. cerevisiae deletion strains, locus YNL209W, strain ssb2, hits give low values 1.01 | S. cerevisiae deletion strains, locus YNL233W, strain BNI4, hits give low values 0.978 | S. cerevisiae deletion strains, locus YNL248C, strain rpa49, hits give low values 1.01 | S. cerevisiae deletion strains, locus YNL250W, strain rad50, hits give low values 1 | S. cerevisiae deletion strains, locus YNL271C, strain bni1, hits give low values 0.992 | S. cerevisiae deletion strains, locus YNL298W, strain CLA4, hits give low values 0.992 | S. cerevisiae deletion strains, locus YNL307C, strain MCK1, hits give low values 0.953 | S. cerevisiae deletion strains, locus YNL322C, strain KRE1 (second series), hits give low values 0.967 | S. cerevisiae deletion strains, locus YNL322C, strain KRE1, hits give low values 0.999 | S. cerevisiae deletion strains, locus YNR049C, strain mso1, hits give low values 0.99 | S. cerevisiae deletion strains, locus YNR052C, strain pop2, hits give low values 0.977 | S. cerevisiae deletion strains, locus YOL006C, strain TOP1, hits give low values 0.993 | S. cerevisiae deletion strains, locus YOL147C, strain pex11, hits give low values 0.985 | S. cerevisiae deletion strains, locus YOR001W, strain rrp6, hits give low values 1.01 | S. cerevisiae deletion strains, locus YOR061W, strain CKA2, hits give low values 1 | S. cerevisiae deletion strains, locus YOR069W, strain VPS5, hits give low values 0.992 | S. cerevisiae deletion strains, locus YOR070C, strain gyp1, hits give low values 0.998 | S. cerevisiae deletion strains, locus YOR080W, strain dia2, hits give low values 0.974 | S. cerevisiae deletion strains, locus YOR083W, strain WHI5, hits give low values 0.987 | S. cerevisiae deletion strains, locus YOR106W, strain vam3, hits give low values 1.02 | S. cerevisiae deletion strains, locus YOR136W, strain idh2, hits give low values 0.991 | S. cerevisiae deletion strains, locus YOR144C, strain elg1, hits give low values 0.987 | S. cerevisiae deletion strains, locus YOR184W, strain ser1, hits give low values 0.952 | S. cerevisiae deletion strains, locus YOR231W, strain MKK1, hits give low values 0.976 | S. cerevisiae deletion strains, locus YOR265W, strain rbl2, hits give low values 1.01 | S. cerevisiae deletion strains, locus YOR270C, strain vph1, hits give low values 1.01 | S. cerevisiae deletion strains, locus YOR290C, strain snf2, hits give low values 1 | S. cerevisiae deletion strains, locus YOR316C, strain cot1, hits give low values 0.99 | S. cerevisiae deletion strains, locus YPL051W, strain arl3, hits give low values 0.982 | S. cerevisiae deletion strains, locus YPL055C, strain LGE1, hits give low values 0.996 | S. cerevisiae deletion strains, locus YPL078C, strain atp4, hits give low values 1.01 | S. cerevisiae deletion strains, locus YPL106C, strain sse1, hits give low values 0.99 | S. cerevisiae deletion strains, locus YPL240C, strain hsp82, hits give low values 0.995 | S. cerevisiae deletion strains, locus YPL241C, strain CIN2, hits give low values 0.998 | S. cerevisiae deletion strains, locus YPL256C, strain CLN2, hits give low values 0.983 | S. cerevisiae deletion strains, locus YPR119W, strain clb2, hits give low values 0.983 | S. cerevisiae deletion strains, locus YPR141C, strain kar3, hits give low values 0.995 | S. cerevisiae deletion strains, locus YPR163C, strain tif3, hits give low values 0.995 | S. cerevisiae deletion strains, locus YPR167C, strain met16, hits give low values 0.985 | S. cerevisiae deletion strains, strain wtn01, hits give low values 0.982 | S. cerevisiae strains, strain wild type, hits give low values 1.01
